# LGR2 antag: inhibitors of bursicon-induced Drosophila LGR2 receptor cAMP signaling. hit rate 0.35% among 380,000. inhibition, % at 9.99 µM. HEK293 LGR2, CRE-luciferase, bursicon-stimulated, 4 h;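 active means drop in luminescence signal, shown as inhibition above about 50% in the replicate tests, limit read from the data, passing the limit was not always enough; inconclusive means probably only some replicates passing the limit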;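 further: agonist challenge used bursicon conditioned medium at about half maximal strength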
# EBV LMP1 NFkB: inhibitors of Epstein-Barr LMP1-induced NF-kappaB reporter; inhibition, % at 12.5 µM; hit rate 0.69% among 350,000; LMP1-induced NF-kappaB luciferase reporter cells, luminescence; in the data active means inhibition above about 41%; inconclusive means no clear call, values can overlap the other calls;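 further: 0% = neutral control wells and 100% = reference inhibitor control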
# TWEAK-Fn14 inh: inhibitors of TWEAK-Fn14 interaction signaling | TWEAK-stimulated Fn14 reporter cells, luciferase luminescence, 8 h | inhibition, % at 10 µM | hit rate 2% among 360,000 | AID 1159606; in the data active means inhibition above about 50%
# EWS-Fli block: EWS/Fli transcriptional activity inhibition | A673 NR0B1-luciferase reporter, viability-normalised | inhibition, % at 12.6 µM | hit rate 0.67% among 350,000 | AID 651661;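 active means mean inhibition of at least 50% after viability correction, with every replicate also passing that limit; inconclusive means mean reaches 50% but only one of two replicates passes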;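 further: firefly luciferase signal divided by Alamar Blue viability fluorescence both relative to DMSO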
# TROY signal inh: TROY signaling inhibition. Q293 LMP1-TROYcd NF-kB luciferase reporter, 4 h. inhibition, % at 10 µM. hit rate 0.98% among 360,000. AID 1347056;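 active means compounds whose plate-normalised and pattern-corrected inhibition of the luciferase reporter signal at the single screening dose is 50% or more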
# * hit, by the source's call; ? = inconclusive; · = no result given. The list is not random: actives were taken first. Their share in the collection is about 2.6%.
SMILES,LGR2 antag,EBV LMP1 NFkB,TWEAK-Fn14 inh,EWS-Fli block,TROY signal inh
O=C1c2ccccc2C(=O)C12OC2c1ccc(Cl)cc1Cl (stereo not drawn),12,8,72*,26,21
COCCCNC(=O)C[C@H]1C[C@@]2(C(=O)OC)C(=C[C@H](COCc3ccccc3)O[C@@H]2C)N(Cc2ccc3c(c2)OCO3)C1=O,0,·,·,-3,·
COc1ccc([C@H]2CC(=O)C=C(c3cc(Cl)ccc3OC)C2)cc1,25,5,28,47,5
Cc1ccc(S(=O)(=O)Nc2ccc3c(c2)C(=O)c2ccccc2-3)cc1,-1,·,33,7,53*
Cc1ccccc1S(=O)(=O)N1C[C@H](O)COC[C@H]2O[C@@H](CC(=O)O)CC[C@@H]21,1,·,·,-6,·
Cc1ccc(-c2cc(C(=O)NCCCN3CCOCC3)no2)cc1,·,8,75*,·,22
CCN(CC)c1ccc(/C=N/Nc2nc3ccccc3[nH]2)cc1,-25,-10,95*,·,43
COc1ccccc1S(=O)(=O)N[C@@H]1CC[C@H](CC(=O)NCc2cccc(F)c2)O[C@H]1CO,0,·,·,-2,·
NC(=O)COC(=O)CCCSc1nc2ccccc2s1,4,-2,54*,12,44
CCc1cc2c(COC(=O)c3cccc(S(C)(=O)=O)c3)cc(=O)oc2cc1O,1,5,56*,-2,33
CCC(=O)N1[C@H](C(=O)NC2CCC2)[C@@H](CO)[C@@H]2Cn3c(ccc(C4=CCCC4)c3=O)[C@@H]21,-9,·,·,2,·
Nc1nccnc1C(=O)OCC(=O)C12CC3CC(CC(C3)C1)C2,-7,6,13,0,7
CCNC(=O)C[C@H]1CC[C@H](NC(=O)NC2CCCCC2)[C@H](CO)O1,4,·,·,6,·
CC(C)(C)c1cc(NC(=O)C2CCCO2)no1 (stereo not drawn),-23,-12,65*,-53,61*
CCC(=O)N(C)C[C@H]1Oc2cc(C3=CCCCC3)ccc2S(=O)(=O)N([C@H](C)CO)C[C@H]1C,14,·,·,-10,·
C[C@@H]1CCCCO[C@@H](CN(C)C(=O)Nc2ccc3c(c2)OCO3)[C@H](C)CN([C@H](C)CO)C(=O)c2cc(NC(=O)Nc3ccc(F)cc3)ccc2O1,-5,·,·,-1,·
CN(Cc1ccc(F)cc1)C(=O)CN1CCN(S(=O)(=O)c2ccc3c(c2)OCCCO3)CC1,-15,48*,7,12,3
CN(C)CCCN(C(=O)CCS(=O)(=O)c1ccccc1)c1nc2cc3c(cc2s1)OCO3,22,22,69*,·,56*
O=C(NNC(=O)c1cc(-c2cccnc2)nc2ccccc12)Nc1ccc(Cl)cc1,-31,-9,13,-31,52*
O=C(Nc1ccc([N+](=O)[O-])cc1Cl)c1cccc([N+](=O)[O-])c1,-10,-6,-2,-44,-23
O=C(NC(=S)Nc1cccc(S(=O)(=O)NC2=NCCC2)c1)c1cc(-c2ccco2)nc2ccccc12,1,-10,9,57*,-6
CC1CCN(c2ncnc3c2cnn3-c2ccccc2)CC1,-59,-34,-5,-6,14
O=C(c1ccccc1)c1ccc2ccccc2c1,-78,-14,-20,-107,-62
C[C@@H]1CCCCO[C@H](CN(C)CC2CC2)[C@H](C)CN([C@@H](C)CO)C(=O)c2cc(NC(=O)Nc3ccc(C(F)(F)F)cc3)ccc2O1,14,·,·,76*,·
COc1ccc(OC)c(S(=O)(=O)Oc2ccc(N)c3ccccc23)c1,10,-1,87*,-4,30
SMILES,LGR2 antag,EBV LMP1 NFkB,TWEAK-Fn14 inh,EWS-Fli block,TROY signal inh
CC1(C)CC(NC(=O)COc2ccccc2Cl)CC(C)(C)N1,-2,5,78*,-9,75*
CN(C)C(=O)c1cccc(-c2ccc([C@@H]3[C@H]4CN(C(=O)C5CCC5)CCCCN4[C@H]3CO)cc2)c1,12,·,·,-1,·
O=C(O)c1cccc(-n2c(O)c(C=C3N=c4ccccc4=N3)sc2=S)c1,-4,-4,-10,20,-28
CN(C)c1ccc(-c2nnc(-c3cccs3)o2)cc1,16,16,63*,8,18
CCCC(=O)Nc1cnc(NC(=O)c2cccc(F)c2)cc1C,·,24,66*,·,29
Cc1cc2oc(=O)cc(Cn3ncc(Cl)c(Cl)c3=O)c2cc1Cl,·,-32,80*,·,83*
CCOC(=O)c1c(C)oc2c1cc(O)c1ccccc12,·,10,74*,·,27
COc1ccc(-c2csc3ncnc(Sc4nnnn4C)c23)cc1,?,87*,56*,-3,29
CC1(C)CC(=O)C=C(c2ccccc2F)C1=O,11,·,·,-2,·
CC(=O)Nc1cccc(-c2ccnc3c2CC(C)(C(=O)NCc2ccc(F)c(F)c2)O3)c1 (stereo not drawn),-22,·,11,58*,19
Cc1noc(C)c1NC(=O)N(C)C[C@@H]1OCCCC[C@H](C)Oc2ccc(NS(=O)(=O)c3cccs3)cc2C(=O)N([C@H](C)CO)C[C@@H]1C,-7,·,·,-1,·
O=C(CN(c1ccccc1F)S(=O)(=O)c1ccccc1)Nc1ccc2c(c1)OCCO2,-7,12,75*,·,45
O=C(C[C@@H]1CC[C@@H](NC(=O)C2CCOCC2)[C@@H](CO)O1)NCC1CC1,5,·,·,·,·
COc1cccc(-c2ccc3n(c2=O)C[C@@H]2[C@@H](CO)[C@H](C(=O)N4CCOCC4)N[C@H]32)c1,-5,·,·,-5,·
CCc1cc2c(=O)c(-c3ccc4c(c3)OCO4)coc2c(CN(C)C)c1O,4,0,-12,15,36
COCCN(CC(=O)NC1CCCCC1)C(=O)/C=C/C(=O)c1ccc(OC)cc1O,?,17,74*,39,58*
C[C@H](CO)N1C[C@H](C)[C@H](CN(C)S(=O)(=O)c2cn(C)cn2)Oc2ccc(NC(=O)Nc3ccc(C(F)(F)F)cc3)cc2CC1=O,-2,-6,-3,61*,9
C[C@H](CO)N1C[C@H](C)[C@@H](CN(C)C(=O)NC2CCCCC2)Oc2ccc(NS(=O)(=O)c3cccs3)cc2CC1=O,4,·,·,-7,·
CCOC(=O)N1CCN(C(=O)CSCC(=O)Nc2nc(-c3ccc(-c4ccccc4)cc3)cs2)CC1,51*,31,93*,4,57*
Cc1onc(-c2ccccc2)c1C(=O)Nc1ccccc1N1CCOCC1,·,7,10,·,-16
CCCN(C)C[C@H]1Oc2ncc(-c3cccnc3)cc2C(=O)N([C@H](C)CO)C[C@@H]1C,26,·,·,-9,·
COc1ccccc1S(=O)(=O)N[C@H]1CC[C@H](CC(=O)N2CCN(C)CC2)O[C@@H]1CO,-12,·,·,-1,·
O=[N+]([O-])CC(c1ccccc1)c1c[nH]c2ccccc12 (stereo not drawn),6,·,2,37,5
COc1cccc(-c2cnc(C(O)c3cccc(F)c3)[nH]2)c1 (stereo not drawn),-44,·,42,-79,52*
O=C(CN1C(=O)CSc2ccc(S(=O)(=O)N3CCOCC3)cc21)NCCc1ccccc1,4,2,97*,-6,-1
C[C@H]1CN([C@@H](C)CO)S(=O)(=O)c2ccc(C#Cc3ccncc3)cc2O[C@@H]1CN(C)C(=O)C1CCC1,6,·,·,0,·
O=C(Nc1cccc(S(=O)(=O)c2cccc(NC(=O)c3ccco3)c2)c1)c1ccco1,-8,22,59*,2,42
Cc1ccc(Nc2nc(Cl)nc(N(C)C#N)n2)cc1,1,-6,90*,·,9
